# In PubChem BioAssay AID1508600 (Functional Genomics Laboratory (NCATS/FGL), 2020):
# Hit rate of the full screen: of about 53,000 sequences, about 3,700 (7%) were called active.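 Rule for the calls: active = gene knockdowns whose robust z-score for IL-1 alpha signal is at least 2 or at most -2, so actives lie on both sides; inactive = the rest.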 This excerpt belongs to a sample that is enriched for actives.
# Test: Components of the Cytosolic LPS Sensing Pathway: Gene Identification via Genome-wide siRNA Screen;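 note: robust z of the log signal after scaling to non-targeting control siRNA wells of the plate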
# Settings: RAW264.7 macrophages, IL-1a HTRF, actives lie on both sides, screened at 100 nM (by protocol), cells primed 5 h with Pam3CSK4 first
# How it was run: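 Read-out: IL-1a HTRF on supernatant, divided by plate negative-control median ×100, log-transformed and converted to robust z-score. Cells were RAW264.7 given 100 nM siRNA, Pam3CSK4-primed 5 hours, then LipidA-transfected 24 hour.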
row,Sequence,z-score
1,GGAGGUGCUAACCUAACAGTT against Ggh,-1.1 (inactive)
2,CGAACACUAAGCUUUGAUATT against Rab11fip2,-0.493 (inactive)
3,GGUUGAGUAGUUGAUUUUCTT against Hemgn,0.663 (inactive)
4,GGCUGUGCGUGUUACAAAATT against Erlin1,0.501 (inactive)
5,GGAACAGGUGAUCCGCUACTT against Lzts2,1.26 (inactive)
6,GGCCAUUCUGGAAACUCCATT against Foxp4,-0.0644 (inactive)
7,GGAAUUUAAGGUGUUCACATT against Lcn3,-0.197 (inactive)
8,GGUUAGGUUGAUGAAUAAGTT against Eif4ebp2,2.46 (active)
9,GCGGCAGUAAAUUGUGAGGTT against Grin3b,1.4 (inactive)
10,GCACAUAGUGUAUCUAUACTT against Cd86,-1.24 (inactive)
11,GGCUCAUUUGCUGAGUGUGTT against Fscn2,1.68 (inactive)
12,GGCAGAACUCAAAUUCUUGTT against AW209491,-0.35 (inactive)
13,GGGACACAUACUGUAGUAUTT against Pspc1,0.00343 (inactive)
14,CCCUGUAGAAAUUCAAGCCTT against Lyrm4,0.38 (inactive)
15,GCUAGCACUAAGUGAACCUTT against Ppp1r21,1.25 (inactive)
16,GGCAGUUGAUUCCUUUAAATT against Baz1a,0.0425 (inactive)
17,GGCAAAGUACUACGUGCAGTT against Sh3bp5,-0.225 (inactive)
18,GGCAUGACUGGACUGAAAATT against Ythdf3,-0.976 (inactive)
19,GCUCGAGUGUAAGAUCUGUTT against Rnf182,0.355 (inactive)
20,GGAGAAAGCAAGGAUAAUCTT against Rgs20,0.562 (inactive)
21,GGUCAUCAGUGAUCAGUCATT against Mre11a,-1.33 (inactive)
22,CGCAUCUGUUUCUUUUCCCTT against 1700029P11Rik,-2.22 (active)

row,Sequence,z-score
1,CCUGAUCCGAUCAUCAGGATT against Cytip,0.133 (inactive)
2,GGACCAACGUGCAGAAAUGTT against Metrn,-0.702 (inactive)
3,GGUUCUCGGUAAAUCCUGCTT against Slc35b1,-1.07 (inactive)
4,GGGCAACAAGGAGUACUCATT against Prss45,-1.88 (inactive)
5,GGUUCUGGUAUAAGUUAACTT against Gabrg3,0.292 (inactive)
6,GGAAGUGACCUGUCUGAAGTT against Gramd1a,0.641 (inactive)
7,CCAUAAGCGAAAUGCCUUCTT against Areg,0.201 (inactive)
8,AUGCGUCCUUCACCAACGATT against Tmem158,-3.28 (active)
9,GGCACGAGGCAGAAUUUUATT against Kctd3,0.696 (inactive)
10,GGGCCAAUAAAGAGGACAGTT against Aanat,2.38 (active)
11,GGAGCAAGUAUUUACAUUGTT against Psmd10,1.55 (inactive)
12,GGUGGAUGGAUCACUGAGUTT against B230325K18Rik,-0.347 (inactive)
13,GGAGAUGAACAAGGACCUATT against Apoa1,0.717 (inactive)
14,GCUGGAAUGCAAGGGCUUCTT against Gchfr,1.45 (inactive)
15,GGCAGUGAUGUUUCUCUCGTT against Tmem198b,0.152 (inactive)
16,GGAAAAUUCAGGAAGUUUGTT against Magi3,0.489 (inactive)
17,CCACUUUCAACUUUCCGCATT against Fgd5,-1.94 (inactive)
18,GGAAUACAAACUGCUGUACTT against Urgcp,0.138 (inactive)
19,CGCCUUAAACGAAGCUGCUTT against 1700034E13Rik,-1.28 (inactive)
20,GGUUAUUGGCACUUUUAGATT against Ect2,0.0504 (inactive)
21,CCUACGAGUUUUGCAUUUATT against Slc25a51,-2.46 (active)
22,GGUGCUCUCAAGUGGGAUUTT against Gm5114,-2.15 (active)

row,Sequence,z-score
1,GCCGUCACAAGAACUGAACTT against Apon,-0.24 (inactive)
2,GGUGGUUACACAAGGAACATT against Phgdh,-0.314 (inactive)
3,CGGUUCUUCCAUCAAAUGGTT against Prodh,1.07 (inactive)
4,GGACUGAACCCAAAUGCCUTT against Chtf8,-1.45 (inactive)
5,GGCUCAAGAAAGUGAAUGATT against Myog,-1.14 (inactive)
6,CCUGAACACAAGUGCUGGUTT against Clec4a4,-1.8 (inactive)
7,CGGAAAGUCCGGUUUCGAATT against Grxcr1,0.156 (inactive)
8,GCAGUUAACUACGUUGCAATT against Zranb2,-0.44 (inactive)
9,GGCACUGUGGUGUAAAUCCTT against Nnt,-1.53 (inactive)
10,GGAGUACAGCAUCUCAGCATT against Cacng1,-2.17 (active)
11,CCGUGAUAAUGUAACACCUTT against Prtg,0.0383 (inactive)
12,GGUGGACAAGAUGAUGGAATT against Gps2,1.92 (inactive)
13,CCUCCUUUUUUCUCUGUCUTT against Ugt1a9,-2.79 (active)
14,CCCUCUUGAAAUUAGUGUGTT against Dusp14,0.405 (inactive)
15,GCUAGAAAUAAGGCUGCACTT against Plekhg6,-1.2 (inactive)
16,GGAUUAUCAUGGUUUGAUCTT against Elp4,0.938 (inactive)
17,CGGCUUAUGAGUUAAAGACTT against Rad51b,-1.03 (inactive)
18,CGAGGUCAAUAUCAUUCCATT against Serpinb11,0.727 (inactive)
19,GGUGGUUUUGUUUCUUUUUTT against Tab3,0.643 (inactive)
20,GGUAUUAGAAAUCCUGAUCTT against Pias2,-0.716 (inactive)
21,GGGUGUGGCUGACUUUGAUTT against Otof,-0.429 (inactive)
22,GGAACAACAUUGUUCUAAATT against Fstl5,0.759 (inactive)

row,Sequence,z-score
1,GCUGUUACCUUGACGAAUATT against Tsc2,1.32 (inactive)
2,GGAGAACAAGAUCUUACAGTT against Cby2,-0.703 (inactive)
3,GGCACGUGAUAAAGGGUUCTT against Pcdha7,2.56 (active)
4,GCUACUAAAUUCUGUUUUGTT against Nol4l,0.325 (inactive)
5,GGGCAUGAGAAAUCCACAGTT against Rhox9,-1.23 (inactive)
6,GGCAUAAACCUUCUUGCUCTT against Ccl22,-0.221 (inactive)
7,CCUAGAGAUUGGUAUGUACTT against Tmem132e,-2.1 (active)
8,GCCUACGUGAAAUCUCACATT against Mycl,0.147 (inactive)
9,ACCCUUUUGUUUACACUCUTT against Olfr763,-0.76 (inactive)
10,GGUAUUGAUGCCAAAUUAATT against Plekha5,1.38 (inactive)
11,GGAGGCACAGAGAUUGAAGTT against Sry,0.247 (inactive)
12,GGGCAAUGGGUGAUCUAAUTT against Phactr1,0.00934 (inactive)
13,GGAAAAACGAUACUUGAUUTT against Gria3,-0.751 (inactive)
14,GGGUAUGAGCAUAAAAUAATT against Il16,-1.2 (inactive)
15,GCCAAAUCUACUGUUAUUUTT against Fam174a,1.06 (inactive)
16,CGAAAAGGUGUGGCCAUCATT against Eif4a3,-0.664 (inactive)
17,GGUAUCCAAGAAAACCUAUTT against Tnmd,0.475 (inactive)
18,GGCUUUGGAAUGAGAGCUUTT against Dynlrb1,-2.07 (active)
19,GGCUACUGUAGGAAGAAAUTT against Defb20,1.7 (inactive)
20,GCCGUGCAACACUUCUACATT against Esrrb,-0.471 (inactive)
21,GCAGGUUCAGGCAGUAAUUTT against Kpna4,3.78 (active)
22,GGAGAUACUGAAAGAGGCCTT against C1qtnf12,-1.25 (inactive)

row,Sequence,z-score
1,CCACAUCAAGUCUAUCAUCTT against Ryr1,-1.19 (inactive)
2,GCUCAAACGAAAUGAUUCATT against Gys2,2.01 (active)
3,GCUCUCACACCCUUAUGUATT against Nptn,-1.45 (inactive)
4,GGUUUGAUGUUAGACAACGTT against Trim34a,0.652 (inactive)
5,GCGCAAGCCGUAUUCGAAGTT against Hoxc12,2.95 (active)
6,GGGCAAAGGAAAUGGAAUCTT against Eif5,2.33 (active)
7,GGAAGAAGCACAAUUUGAATT against Selenof,-0.946 (inactive)
8,GGUGAUGACGAAGGAAUCCTT against Zfpm2,-1.51 (inactive)
9,GGUGAAGGUACGAGUAAGATT against Prkra,-0.809 (inactive)
10,GGUCAGGUCUUUUUAUACATT against Zfp354a,2.56 (active)
11,GCGUAAUUCCAGCAGAUGUTT against Mepe,1.74 (inactive)
12,GGAGAACAUUCAGGUGACATT against Pdgfd,-0.625 (inactive)
13,GCAACUAUACUGGACAAUUTT against Olfr328,-1.19 (inactive)
14,GGCGAGCUGGACAGAUUUGTT against Nudt6,3.33 (active)
15,CCGUACAUCGAGAAAUACATT against Hal,2.36 (active)
16,GGUUAGCCUACUCUCUAAUTT against Tomm22,0.501 (inactive)
17,GGCCAAGUUCCUUUGCAUATT against Lacc1,0.274 (inactive)
18,GGAGAUUCAUCGCUACCUUTT against Ccna1,2.46 (active)
19,CGGCAUUCAGAUUGUCUCUTT against Nup210,-1.22 (inactive)
20,CGGGAAACUUAGGUAUGAUTT against Olfr1009,-3.05 (active)
